# PubChem BioAssay (EPA / NIEHS)
# Records with an inconclusive call do not appear. Calls of active or inactive are those of the source. Rule for the calls, unless noted: active = hit-call score of the fitted dose curve at least 0.9, where 1 is the maximum; inactive = score below 0.9.
# Tests used:
# CD69, CD69 (gene 969) = assay: BSK_SAg_CD69: BioMAP Diversity Plus: SAg Assay for CD69 Biomarker Activity (AID 2283089); settings: primary human HUVEC with PBMC; actives raise or lower the signal;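 for AC50: cell surface CD69 protein quantified by ELISA with fluorescence detection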
# Procedure, shortened: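 Primary human vascular co-culture (umbilical vein endothelium with peripheral blood mononuclear cells) exposed to test chemical for 24 h. CD69 levels quantified by fluorescence ELISA; DMSO served as negative control for bidirectional fitting.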
# [1] = read-out: Monocyte Chemoattractant Protein-1 (MCP1), CCL2 (gene 6347); assay: BSK_SAg_MCP1: BioMAP Diversity Plus: SAg Assay for Monocyte Chemoattractant Protein-1 (MCP1) Biomarker Activity (AID 2283090); settings: primary human HUVEC with PBMC; actives raise or lower the signal
# Procedure, shortened: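 Values derive from bidirectional fitting of ELISA-measured MCP1 against DMSO controls. Readings were taken 24 h after dosing human vascular endothelial cells co-cultured with peripheral blood mononuclear cells under superantigen stimulation.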
# [2] = read-out: E-selectin (Homo sapiens) (UniProt P16581); assay: BSK_SAg_Eselectin: BioMAP Diversity Plus: SAg Assay for Eselectin Biomarker Activity (AID 2283091); settings: primary human HUVEC with PBMC; actives raise or lower the signal
# Procedure, shortened: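 Human umbilical vein endothelial cells co-cultured with peripheral blood mononuclear cells, SAg system. E-selectin is measured by ELISA 24 h after dosing and fitted bidirectionally against DMSO. Cytotoxicity is checked by SRB staining of parallel cultures.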
# [3] = read-out: Monokine induced gamma interferon (MIG), CXCL9 (gene 4283); assay: BSK_SAg_MIG: BioMAP Diversity Plus: SAg Assay for Monokine induced gamma interferon (MIG) Biomarker Activity (AID 2283092); settings: primary human HUVEC with PBMC; actives raise or lower the signal
# Procedure, shortened: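 Endothelial cells and PBMC were co-cultured, exposed to test chemicals, and sampled 24 h later. MIG was measured by ELISA, and responses were fitted in both directions relative to DMSO.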
# [4] = BSK_SAg_PBMCCytotoxicity: PBMC Cytotoxicity Assessment in the BioMAP Diversity Plus: SAg Assay (AID 2283093); settings: primary human HUVEC with PBMC;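 note: PBMC viability measured as Alamar Blue reduction fluorescence at 546/580 nm; fitted both ways against DMSO so a hit may be loss or gain of signal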;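 for AC50: PBMC superantigen activated with SEB plus TSST-1 one hour after compound addition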
# Procedure, shortened: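 Alamar Blue reduction (6 h, 546/580 nm) reports PBMC cytotoxicity after 90 h superantigen activation (SEB, TSST-1; 20 ng/mL final each) with 1 h compound pre-treatment. Gain or loss of signal fitted versus DMSO.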
# [5] = read-out: Interleukin-8 (IL8), CXCL8 (gene 3576); assay: BSK_SAg_IL8: BioMAP Diversity Plus: SAg Assay for Interleukin-8 (IL8) Biomarker Activity (AID 2283094); settings: primary human HUVEC with PBMC; actives raise or lower the signal
# Procedure, shortened: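 HUVEC/PBMC co-culture, 24 h post-dose; IL-8 by ELISA. Gain or loss of signal fitted bidirectionally vs DMSO baseline.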
# [6] = BSK_SAg_Proliferation: Cell Proliferation Assessment in the BioMAP Diversity Plus: SAg Assay (AID 2283095); settings: primary human HUVEC with PBMC;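 note: relative cell number as total protein by SRB absorbance in sub-confluent culture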
# Procedure, shortened: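 HUVEC/PBMC co-culture, 96-well. TCA-fixed (10%), 0.1% SRB stain, A560 at 96 h. Protein content used as viability readout; bidirectional fitting vs DMSO control.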
# [7] = BSK_SAg_SRB: Viability Assessment in the BioMAP Diversity Plus: SAg Assay (AID 2283096); settings: primary human HUVEC with PBMC;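 note: cells read one day after compound addition; hits may be either gain or loss of signal compared with DMSO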
# Procedure, shortened: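 This overt-cytotoxicity endpoint quantifies protein in human endothelial/PBMC co-cultures at 24 h using SRB absorbance (560 nm) after trichloroacetic acid fixation. Values reflect signal change from the DMSO negative control, fitted bidirectionally.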
# [8] = target: human CYP2D6, CYP2D6 (gene 1565) (UniProt P10635); assay: NVS_ADME_hCYP2D6: NovaScreen (NVS) CYP450-related Enzyme Activity (ADME) Assay for human CYP2D6 (AID 2283107; active = hit-call score of the fitted dose curve at least 0.9, where 1 is the maximum)
# human CYP2D6, CYP2D6 (gene 1565), sequence (P10635 whole entry, looked up): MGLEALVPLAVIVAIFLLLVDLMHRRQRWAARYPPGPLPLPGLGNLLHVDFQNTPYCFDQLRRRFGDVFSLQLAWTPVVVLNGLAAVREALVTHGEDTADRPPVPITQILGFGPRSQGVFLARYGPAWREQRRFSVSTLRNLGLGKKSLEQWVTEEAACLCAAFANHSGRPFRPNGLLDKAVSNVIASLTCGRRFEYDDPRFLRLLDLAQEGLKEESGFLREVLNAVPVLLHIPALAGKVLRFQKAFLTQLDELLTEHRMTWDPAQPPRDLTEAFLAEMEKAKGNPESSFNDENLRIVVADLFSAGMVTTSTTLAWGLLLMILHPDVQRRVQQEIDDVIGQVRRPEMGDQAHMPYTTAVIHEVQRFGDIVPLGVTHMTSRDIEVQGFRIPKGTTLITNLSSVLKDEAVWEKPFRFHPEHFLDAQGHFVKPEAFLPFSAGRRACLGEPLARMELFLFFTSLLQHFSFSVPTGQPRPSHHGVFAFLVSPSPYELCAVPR
# Procedure, shortened: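 Cell-free assay using recombinant human CYP2D6 expressed in insect cells, with a fluorogenic substrate read after 1 h. Primary screen in duplicate at 10 uM; actives followed up in concentration series. Loss of signal fitted relative to acetonitrile.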
# [9] = target: human CYP1A1, CYP1A1 (gene 1543) (UniProt P04798); assay: NVS_ADME_hCYP1A1: NovaScreen (NVS) CYP450-related Enzyme Activity (ADME) Assay for human CYP1A1 (AID 2283100; active = hit-call score of the fitted dose curve at least 0.9, where 1 is the maximum)
# human CYP1A1, CYP1A1 (gene 1543), sequence (P04798 whole entry, looked up): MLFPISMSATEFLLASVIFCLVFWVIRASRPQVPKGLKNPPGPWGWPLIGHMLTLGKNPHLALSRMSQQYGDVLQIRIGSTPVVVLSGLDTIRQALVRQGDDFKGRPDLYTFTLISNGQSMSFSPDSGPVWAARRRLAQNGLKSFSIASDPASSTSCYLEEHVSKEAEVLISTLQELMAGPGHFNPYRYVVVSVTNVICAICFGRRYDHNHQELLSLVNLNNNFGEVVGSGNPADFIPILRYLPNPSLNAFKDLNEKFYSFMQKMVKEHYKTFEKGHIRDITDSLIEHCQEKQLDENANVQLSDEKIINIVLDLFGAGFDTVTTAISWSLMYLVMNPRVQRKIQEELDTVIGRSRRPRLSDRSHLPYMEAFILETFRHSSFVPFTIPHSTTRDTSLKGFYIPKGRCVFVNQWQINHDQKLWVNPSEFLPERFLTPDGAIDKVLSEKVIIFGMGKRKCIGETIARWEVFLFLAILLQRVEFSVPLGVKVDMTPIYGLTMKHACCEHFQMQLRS
# Procedure, shortened: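 Recombinant CYP1A1 with a fluorogenic substrate, cell-free, read 1 h after dosing; acetonitrile as negative control. Single-concentration screen at 10 uM in duplicate, then concentration-response up to 20 uM for chemicals meeting ~30% inhibition threshold.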
# [10] = target: human CYP2B6, CYP2B6 (gene 1555) (UniProt P20813); assay: NVS_ADME_hCYP2B6: NovaScreen (NVS) CYP450-related Enzyme Activity (ADME) Assay for human CYP2B6 (AID 2283101; active = hit-call score of the fitted dose curve at least 0.9, where 1 is the maximum)
# human CYP2B6, CYP2B6 (gene 1555), sequence (P20813 whole entry, looked up): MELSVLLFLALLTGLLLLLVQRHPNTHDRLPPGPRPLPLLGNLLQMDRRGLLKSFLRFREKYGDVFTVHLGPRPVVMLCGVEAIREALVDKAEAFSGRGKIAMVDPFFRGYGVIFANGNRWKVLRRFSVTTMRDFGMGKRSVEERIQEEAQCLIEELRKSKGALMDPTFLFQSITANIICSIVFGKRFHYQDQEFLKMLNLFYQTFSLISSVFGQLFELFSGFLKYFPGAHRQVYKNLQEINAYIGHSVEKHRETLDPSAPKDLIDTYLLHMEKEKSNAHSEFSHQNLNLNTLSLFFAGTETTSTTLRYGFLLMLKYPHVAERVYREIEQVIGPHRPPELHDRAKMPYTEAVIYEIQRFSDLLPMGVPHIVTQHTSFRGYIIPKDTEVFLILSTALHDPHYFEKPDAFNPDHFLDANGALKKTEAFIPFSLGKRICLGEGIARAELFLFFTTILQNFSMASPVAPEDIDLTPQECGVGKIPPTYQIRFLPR
# Procedure, shortened: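 Cell-free recombinant enzyme assay with a fluorogenic substrate; fluorescence intensity read 1 hour after dosing. Loss of signal relative to acetonitrile negative control indicates inhibition. Primary screen run in duplicate at 10 uM, actives then tested in concentration series.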
# [11] = target: human CYP1A2, CYP1A2 (gene 1544) (UniProt P05177); assay: NVS_ADME_hCYP1A2: NovaScreen (NVS) CYP450-related Enzyme Activity (ADME) Assay for human CYP1A2 (AID 2283102; active = hit-call score of the fitted dose curve at least 0.9, where 1 is the maximum;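 note: potency for inhibition since loss of fluorescence marks reduced CYP1A2 activity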)
# human CYP1A2, CYP1A2 (gene 1544), sequence (P05177 whole entry, looked up): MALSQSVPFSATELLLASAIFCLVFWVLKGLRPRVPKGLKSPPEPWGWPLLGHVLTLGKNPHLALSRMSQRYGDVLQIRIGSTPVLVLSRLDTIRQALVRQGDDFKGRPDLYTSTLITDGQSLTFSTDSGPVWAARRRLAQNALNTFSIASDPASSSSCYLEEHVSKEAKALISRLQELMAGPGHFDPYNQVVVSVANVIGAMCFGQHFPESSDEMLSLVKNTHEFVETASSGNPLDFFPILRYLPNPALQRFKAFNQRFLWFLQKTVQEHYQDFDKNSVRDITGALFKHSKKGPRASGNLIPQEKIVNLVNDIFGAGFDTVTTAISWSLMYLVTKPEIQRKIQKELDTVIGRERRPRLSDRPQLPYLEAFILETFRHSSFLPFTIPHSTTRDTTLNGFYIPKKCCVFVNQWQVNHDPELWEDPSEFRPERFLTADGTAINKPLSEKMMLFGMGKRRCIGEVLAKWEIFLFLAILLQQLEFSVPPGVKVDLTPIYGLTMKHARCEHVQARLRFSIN
# Procedure, shortened: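 Recombinant human CYP1A2 from insect cells, cell-free, fluorogenic substrate; read 0.5 h after dosing with loss of fluorescence signal indicating inhibition. Primary screen in duplicate at 10 uM, acetonitrile as negative control.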
# [12] = target: human CYP2C9, CYP2C9 (gene 1559) (UniProt P11712); assay: NVS_ADME_hCYP2C9: NovaScreen (NVS) CYP450-related Enzyme Activity (ADME) Assay for human CYP2C9 (AID 2283108; active = hit-call score of the fitted dose curve at least 0.9, where 1 is the maximum)
# human CYP2C9, CYP2C9 (gene 1559), sequence (P11712 whole entry, looked up): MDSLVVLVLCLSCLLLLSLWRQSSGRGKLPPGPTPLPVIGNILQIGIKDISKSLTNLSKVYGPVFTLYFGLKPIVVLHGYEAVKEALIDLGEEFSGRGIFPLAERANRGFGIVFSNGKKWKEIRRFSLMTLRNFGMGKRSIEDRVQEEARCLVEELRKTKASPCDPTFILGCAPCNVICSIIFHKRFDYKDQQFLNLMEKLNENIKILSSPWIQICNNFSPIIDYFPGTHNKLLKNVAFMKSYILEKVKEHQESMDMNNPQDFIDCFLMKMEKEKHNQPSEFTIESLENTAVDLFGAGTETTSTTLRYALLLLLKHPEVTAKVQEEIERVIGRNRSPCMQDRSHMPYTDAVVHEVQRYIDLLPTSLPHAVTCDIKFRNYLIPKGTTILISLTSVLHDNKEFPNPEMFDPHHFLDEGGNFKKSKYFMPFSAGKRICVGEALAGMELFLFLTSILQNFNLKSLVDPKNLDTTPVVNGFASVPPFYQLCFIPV
# Procedure, shortened: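 Cell-free assay of recombinant human CYP2C9 produced in Sf9 cells, with enzyme activity read by fluorescence intensity 0.75 h after compound addition. Loss of signal versus an acetonitrile negative control indicates inhibition. Primary screen used 10 uM in duplicate; actives were retested in concentration series.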
# [13] = target: Cytochrome P450 3A4 (Homo sapiens) (UniProt P08684); assay: NVS_ADME_hCYP3A4: NovaScreen (NVS) CYP450-related Enzyme Activity (ADME) Assay for human CYP3A4 (AID 2283110; active = hit-call score of the fitted dose curve at least 0.9, where 1 is the maximum)
# Cytochrome P450 3A4 (Homo sapiens), sequence (P08684 whole entry, looked up): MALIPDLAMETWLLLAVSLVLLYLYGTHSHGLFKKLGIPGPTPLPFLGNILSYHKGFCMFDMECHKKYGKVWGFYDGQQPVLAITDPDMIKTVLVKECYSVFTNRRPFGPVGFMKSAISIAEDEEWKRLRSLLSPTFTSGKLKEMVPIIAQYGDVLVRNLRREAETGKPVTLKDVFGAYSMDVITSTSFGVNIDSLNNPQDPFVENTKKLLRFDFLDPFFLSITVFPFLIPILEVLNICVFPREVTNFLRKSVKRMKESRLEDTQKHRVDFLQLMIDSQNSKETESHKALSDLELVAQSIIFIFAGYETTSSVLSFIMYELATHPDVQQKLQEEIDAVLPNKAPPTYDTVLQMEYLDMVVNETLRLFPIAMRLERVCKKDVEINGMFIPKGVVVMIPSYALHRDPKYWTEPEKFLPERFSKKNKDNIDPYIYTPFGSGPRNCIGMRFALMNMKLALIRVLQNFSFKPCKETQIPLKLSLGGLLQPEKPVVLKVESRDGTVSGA
# Procedure, shortened: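 Activity is derived from decreased fluorescence intensity relative to acetonitrile, measured 0.33 hour after dosing insect-cell-expressed CYP3A4 in a cell-free format. Screening used 10 uM in duplicate before concentration-response follow-up.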
# [14] = target: human CYP4F12, CYP4F12 (gene 66002) (UniProt Q9HCS2); assay: NVS_ADME_hCYP4F12: NovaScreen (NVS) CYP450-related Enzyme Activity (ADME) Assay for human CYP4F12 (AID 2283111; active = hit-call score of the fitted dose curve at least 0.9, where 1 is the maximum)
# human CYP4F12, CYP4F12 (gene 66002), sequence (Q9HCS2 whole entry, looked up): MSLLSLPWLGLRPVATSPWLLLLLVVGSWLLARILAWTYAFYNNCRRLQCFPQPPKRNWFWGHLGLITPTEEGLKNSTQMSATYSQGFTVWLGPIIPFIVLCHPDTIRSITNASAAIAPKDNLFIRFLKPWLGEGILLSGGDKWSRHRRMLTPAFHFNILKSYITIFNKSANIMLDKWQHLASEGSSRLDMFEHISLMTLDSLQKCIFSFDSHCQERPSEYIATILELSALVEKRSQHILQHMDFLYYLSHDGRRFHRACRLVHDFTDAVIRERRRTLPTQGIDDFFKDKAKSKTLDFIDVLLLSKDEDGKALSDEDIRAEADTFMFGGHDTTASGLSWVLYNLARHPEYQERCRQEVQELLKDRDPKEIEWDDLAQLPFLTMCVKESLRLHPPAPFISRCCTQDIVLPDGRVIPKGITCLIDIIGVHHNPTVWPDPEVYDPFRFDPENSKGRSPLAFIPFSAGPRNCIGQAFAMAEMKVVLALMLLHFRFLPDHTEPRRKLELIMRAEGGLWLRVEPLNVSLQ
# Procedure, shortened: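 Recombinant enzyme with a fluorescent substrate, signal read at 0.5 h post-dose; activity loss analysed relative to acetonitrile. Compounds first run in duplicate at 10 uM, with follow-up concentration-response testing of actives.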
# [15] = target: Cytochrome P450 2C19 (Homo sapiens) (UniProt P33261); assay: NVS_ADME_hCYP2C19: NovaScreen (NVS) CYP450-related Enzyme Activity (ADME) Assay for human CYP2C19 (AID 2283113; active = hit-call score of the fitted dose curve at least 0.9, where 1 is the maximum;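 note: potency for inhibition seen as loss of fluorescent signal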)
# Procedure, shortened: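 Cell-free recombinant human CYP2C19 from insect cells, fluorescent substrate; activity read by fluorescence intensity 1 h after dosing. Primary screen in duplicate at 10 uM; actives retested in concentration series. Signal loss versus acetonitrile negative control.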
# [16] = target: human CYP2A6, CYP2A6 (gene 1548) (UniProt P11509); assay: NVS_ADME_hCYP2A6: NovaScreen (NVS) CYP450-related Enzyme Activity (ADME) Assay for human CYP2A6 (AID 2283099; active = hit-call score of the fitted dose curve at least 0.9, where 1 is the maximum)
# human CYP2A6, CYP2A6 (gene 1548), sequence (P11509 whole entry, looked up): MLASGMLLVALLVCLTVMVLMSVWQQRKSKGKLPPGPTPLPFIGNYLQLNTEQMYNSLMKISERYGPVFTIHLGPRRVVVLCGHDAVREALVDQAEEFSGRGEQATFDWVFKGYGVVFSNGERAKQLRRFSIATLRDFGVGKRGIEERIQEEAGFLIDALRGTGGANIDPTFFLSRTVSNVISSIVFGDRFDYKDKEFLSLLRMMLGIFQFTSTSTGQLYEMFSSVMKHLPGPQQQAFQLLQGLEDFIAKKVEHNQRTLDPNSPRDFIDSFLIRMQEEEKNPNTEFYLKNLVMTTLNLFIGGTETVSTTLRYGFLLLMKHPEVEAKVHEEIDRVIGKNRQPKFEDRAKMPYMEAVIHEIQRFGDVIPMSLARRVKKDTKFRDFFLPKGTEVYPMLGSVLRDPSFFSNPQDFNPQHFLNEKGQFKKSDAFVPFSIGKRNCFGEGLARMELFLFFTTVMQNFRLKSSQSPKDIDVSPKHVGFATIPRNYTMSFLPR
# Procedure, shortened: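 Recombinant human CYP2A6 expressed in insect cells, cell-free; fluorogenic substrate turnover read by fluorescence intensity 0.5 h after dosing. Primary screen 10 uM in duplicate, then concentration-response up to 20 uM; acetonitrile as negative control.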
# E-selectin (Homo sapiens), sequence (P16581 whole entry, looked up): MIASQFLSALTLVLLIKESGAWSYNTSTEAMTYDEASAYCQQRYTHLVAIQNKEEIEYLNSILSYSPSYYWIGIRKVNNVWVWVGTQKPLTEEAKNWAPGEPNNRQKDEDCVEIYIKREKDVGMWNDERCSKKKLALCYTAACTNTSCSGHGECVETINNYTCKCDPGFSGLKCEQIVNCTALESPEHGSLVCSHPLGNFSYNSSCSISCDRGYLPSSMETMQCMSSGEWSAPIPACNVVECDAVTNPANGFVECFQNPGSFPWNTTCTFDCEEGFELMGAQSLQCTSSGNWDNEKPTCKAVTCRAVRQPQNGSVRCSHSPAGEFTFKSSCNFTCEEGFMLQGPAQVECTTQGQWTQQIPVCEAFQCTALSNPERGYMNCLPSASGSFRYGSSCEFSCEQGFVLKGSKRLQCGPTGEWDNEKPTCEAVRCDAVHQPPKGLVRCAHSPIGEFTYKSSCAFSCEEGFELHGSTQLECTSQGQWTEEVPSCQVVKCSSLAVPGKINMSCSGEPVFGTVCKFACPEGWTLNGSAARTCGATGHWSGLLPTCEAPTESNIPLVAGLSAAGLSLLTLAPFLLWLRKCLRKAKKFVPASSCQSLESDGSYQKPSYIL
compound,measurement,setting,value
Nc1cccc2ccccc12,outcome,"CD69, CD69 (gene 969)",inactive
same,outcome,[1],inactive
same,outcome,[2],inactive
same,outcome,[3],inactive
same,outcome,[4],inactive
same,outcome,[5],inactive
same,outcome,[6],inactive
same,outcome,[7],inactive
same,AC50,[8],3.45 µM (active)
CCCCC(CC)CO[N+](=O)[O-] (configuration not stated),outcome,"CD69, CD69 (gene 969)",inactive
same,outcome,[1],inactive
same,outcome,[2],inactive
same,outcome,[3],inactive
same,outcome,[4],inactive
same,outcome,[5],inactive
same,outcome,[6],inactive
same,outcome,[7],inactive
C=CC(=O)OCCCCCC(C)C,outcome,"CD69, CD69 (gene 969)",inactive
same,outcome,[1],inactive
same,outcome,[2],inactive
same,outcome,[3],inactive
same,outcome,[4],inactive
same,outcome,[5],inactive
same,outcome,[6],inactive
same,outcome,[7],inactive
CCOP(=S)(OCC)SCCS(=O)(=O)CC,outcome,"CD69, CD69 (gene 969)",inactive
same,outcome,[1],inactive
same,outcome,[2],inactive
same,outcome,[3],inactive
same,outcome,[4],inactive
same,outcome,[5],inactive
same,outcome,[6],inactive
same,outcome,[7],inactive
CC(=O)[O][Hg][c]1ccccc1,AC50,"CD69, CD69 (gene 969)",1.39 µM (active)
same,AC50,[1],1.04 µM (active)
same,AC50,[2],1.58 µM (active)
same,AC50,[3],1.78 µM (active)
same,AC50,[4],0.318 µM (active)
same,AC50,[5],11.9 µM (active)
same,AC50,[6],0.259 µM (active)
same,AC50,[7],1.63 µM (active)
same,AC50,[9],16 µM (active)
same,AC50,[10],6.73 µM (active)
same,AC50,[11],3.31 µM (active)
same,AC50,[8],4.16 µM (active)
same,AC50,[12],9.85 µM (active)
same,AC50,[13],1.28 µM (active)
same,AC50,[14],1.9 µM (active)
same,AC50,[15],1.04 µM (active)
COC[C@H](C)N(C(=O)CCl)c1c(C)csc1C,outcome,"CD69, CD69 (gene 969)",inactive
same,outcome,[1],inactive
same,outcome,[2],inactive
same,outcome,[3],inactive
same,outcome,[4],inactive
same,outcome,[5],inactive
same,outcome,[6],inactive
same,outcome,[7],inactive
CC(C)(OO)c1ccccc1,outcome,"CD69, CD69 (gene 969)",inactive
same,outcome,[1],inactive
same,outcome,[3],inactive
same,outcome,[4],inactive
same,outcome,[5],inactive
same,outcome,[6],inactive
same,outcome,[7],inactive
CCOC(=O)/C=C(C)/C=C/C[C@@H](C)CCCC(C)C,AC50,"CD69, CD69 (gene 969)",20 µM (active)
same,AC50,[1],29 µM (active)
same,AC50,[2],22.4 µM (active)
same,outcome,[3],inactive
same,AC50,[4],26.4 µM (active)
same,AC50,[5],20 µM (active)
same,AC50,[6],31.5 µM (active)
same,AC50,[7],33.1 µM (active)
O=C(O)CCC(F)(C(F)(F)F)C(F)(F)F,outcome,"CD69, CD69 (gene 969)",inactive
same,outcome,[1],inactive
same,outcome,[2],inactive
same,outcome,[3],inactive
same,outcome,[4],inactive
same,outcome,[5],inactive
same,outcome,[6],inactive
same,outcome,[7],inactive
CC1(C)Cc2cccc(O)c2O1,outcome,"CD69, CD69 (gene 969)",inactive
same,outcome,[1],inactive
same,outcome,[2],inactive
same,outcome,[3],inactive
same,outcome,[4],inactive
same,outcome,[5],inactive
same,outcome,[6],inactive
same,outcome,[7],inactive
COP(=S)(OC)Oc1cc(Cl)c(Cl)cc1Cl,outcome,"CD69, CD69 (gene 969)",inactive
same,outcome,[1],inactive
same,AC50,[2],5.51 µM (active)
same,outcome,[3],inactive
same,outcome,[4],inactive
same,outcome,[5],inactive
same,outcome,[6],inactive
same,outcome,[7],inactive
CCCCCCCCc1ccc(O)cc1,AC50,"CD69, CD69 (gene 969)",31.7 µM (active)
same,AC50,[1],32.6 µM (active)
same,AC50,[2],29.2 µM (active)
same,AC50,[3],35.6 µM (active)
same,AC50,[4],29 µM (active)
same,AC50,[5],32.2 µM (active)
same,AC50,[6],19.3 µM (active)
same,AC50,[7],38.2 µM (active)
same,outcome,[16],inactive
C[C@@H]1C[C@@H]([C@H](O)CC2CC(=O)NC(=O)C2)C(=O)[C@@H](C)C1,AC50,"CD69, CD69 (gene 969)",6.63 µM (active)
same,AC50,[1],7.88 µM (active)
same,AC50,[2],0.585 µM (active)
same,AC50,[3],13 µM (active)
same,AC50,[4],4.6 µM (active)
same,AC50,[5],1.4 µM (active)
same,AC50,[6],3.82 µM (active)
same,AC50,[7],7.07 µM (active)
O=Cc1cccc(Oc2ccccc2)c1,outcome,"CD69, CD69 (gene 969)",inactive
same,outcome,[1],inactive
same,outcome,[2],inactive
same,outcome,[3],inactive
same,outcome,[4],inactive
same,outcome,[5],inactive
same,outcome,[6],inactive
same,outcome,[7],inactive
CCNc1nc(NC(C)(C)C)nc(SC)n1,AC50,"CD69, CD69 (gene 969)",14.6 µM (active)
same,outcome,[1],inactive
same,outcome,[3],inactive
same,outcome,[4],inactive
same,outcome,[5],inactive
same,outcome,[6],inactive
same,outcome,[7],inactive
C=C(C)C(=O)[O][Sn]([CH2]CCC)([CH2]CCC)[CH2]CCC,AC50,"CD69, CD69 (gene 969)",0.148 µM (active)
same,AC50,[1],0.352 µM (active)
same,AC50,[2],0.147 µM (active)
same,AC50,[3],0.148 µM (active)
same,AC50,[4],0.236 µM (active)
same,AC50,[5],0.31 µM (active)
same,AC50,[6],0.188 µM (active)
same,AC50,[7],0.148 µM (active)
O=[N+]([O-])c1ccc2c3c(cccc13)CC2,outcome,"CD69, CD69 (gene 969)",inactive
same,outcome,[1],inactive
same,outcome,[3],inactive
same,outcome,[4],inactive
same,outcome,[5],inactive
same,outcome,[6],inactive
same,outcome,[7],inactive
CC(C)(C)CC(C)(C)c1ccc(O)cc1,AC50,"CD69, CD69 (gene 969)",11.5 µM (active)
same,AC50,[1],9.24 µM (active)
same,AC50,[2],9.86 µM (active)
same,AC50,[3],10.7 µM (active)
same,AC50,[4],8.43 µM (active)
same,AC50,[5],10.2 µM (active)
same,AC50,[6],5.84 µM (active)
same,AC50,[7],11.3 µM (active)
same,AC50,[10],6.7 µM (active)
